Screen size: about 2,100 compounds; about 1,100 (52%) were called active. Inconclusive results (about 29%) are left out. So high a share suggests a set chosen from earlier hits. The list shows a part of the results. A number with no mark means an inactive call. The call rests on the fitted dose curve; in most records, active means well fitted inhibition curve with a large enough effect; inconclusive means small, poorly fitted or top-dose-only effect; inactive means no such curve, though single readings can be large or run the other way.
Biological target: DNA dC->dU-editing enzyme APOBEC-3F (Homo sapiens) (UniProt Q8IUX4)
Sequence (Q8IUX4 whole entry, looked up): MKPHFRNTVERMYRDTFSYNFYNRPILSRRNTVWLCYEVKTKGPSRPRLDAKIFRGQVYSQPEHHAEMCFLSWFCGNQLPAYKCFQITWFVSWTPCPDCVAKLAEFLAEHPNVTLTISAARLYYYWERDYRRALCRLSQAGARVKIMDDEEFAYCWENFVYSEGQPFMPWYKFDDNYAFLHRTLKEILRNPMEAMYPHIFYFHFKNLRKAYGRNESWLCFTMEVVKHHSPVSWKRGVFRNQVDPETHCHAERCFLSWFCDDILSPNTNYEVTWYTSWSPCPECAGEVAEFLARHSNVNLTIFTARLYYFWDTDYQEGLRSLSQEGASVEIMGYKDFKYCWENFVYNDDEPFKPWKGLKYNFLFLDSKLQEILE
Experiment: qHTS for inhibitors of Vif-A3F interactions: Cherry picks counterscreen; further: nearly all actives have a fitted effect of over 65% in size
Settings: HeLa A3F-eYFP/Vif cells, eYFP fluorescence, 24 h; series mostly up to 46.1 µM; activity, negative = inhibitor: at the top concentration
From the text: The recent discovery and characterization of host restriction factors, which provide a potent defense to invading retroviruses, has provided new targets for antiviral drug development. APOBEC3G (A3G) and APOBEC3F (A3F) are potent cytidine deaminases that block HIV-1 replication; HIV-1 expresses the Vif protein, which counteracts A3G and A3F by binding to them and inducing their proteasomal degradation. The Vif-A3G and Vif-A3F interactions provide two potential targets for development of small molecules which can interfere with the ability of Vif to degrade A3G or A3F. […] To identify inhibitors that can interfere with Vif mediated degradation of A3G and A3F, we have developed Hela cell lines that stably express A3G or A3F tagged with eYFP at the C-terminal end (A3G-eYFP or A3F-eYFP, respectively) and Vif. In the absence of an inhibitor, Vif induces degradation of A3G-eYFP and A3F-eYFP, and the cells are not fluorescent. In the presence of an inhibitor, it is expected that Vif will be unable to degrade A3G-eYFP and/or A3F-eYFP, resulting in an increase in yellow fluorescence. In this counterscreen assay, Vif A3F was screened against the cherry picks ordered from the MLSMR. NIH Chemical Genomics Center [NCGC] NIH Molecular Libraries Probe Centers Network [MLPCN] MLPCN Grant: MH093245 Assay Submitter (PI): Vinay Pathak, National Cancer Institute
A3F-Vif cells were harvested from T225 flask and resuspended in phenol free OPTI-MEM medium with 5% FBS. Then 5 uL of 140,000 cells/mL resuspended cells was dispensed into each well of low base Aurora COC 1,536-well plates (black walled, clear bottom) using a Multidrop Combi dispenser. After overnight culture at 37 deg C with 5% CO2, a total of 23 nL of compounds at 5 selected concentrations from the NPC or positive control (2 mM stock of MG132) in DMSO was transferred to each well of the assay plate using a pintool (Kalypsys, San Diego, CA), and the plates were further incubated at 37 deg C with 5% CO2 for 24 hours. After that, the plates were measured on Acumen Explorer (TTP Lab Tech). The fluorescence was detected by 488 nm/Ex and […].
On the % scale 0 is the no-effect control and ±100 the full control effect; potency means the concentration at half of the fitted maximal effect.

| SMILES | activity, negative = inhibitor | Potency |
| --- | --- | --- |
| COc1ccc2c(c1)N(C)/C(=C/c1cccc[n+]1C)S2 | – | 14 µM (active) |
| COc1ccc(NC(=O)C2Cc3c(-c4cccc(NC(C)=O)c4)ccnc3O2)cn1 (centres undefined) | – | 7.9 µM (active) |
| CCN(CC)C(=O)Cn1c(=O)n(-c2ccccc2)c(=O)c2c3c(sc21)CCC3 | – | 23.1 µM (active) |
| O=C1S/C(=C\c2ccc(N3CCOCC3)o2)C(=O)N1c1ccccc1 | – | 3.53 µM (active) |
| N#CC1=C(N)Oc2cc(N)ccc2C1c1cccc(Br)c1 (centres undefined) | – | 1.98 µM (active) |
| CCOC(=O)CCc1ccc(NC(=O)/C=C/c2ccc([N+](=O)[O-])o2)cc1 | – | 20.6 µM (active) |
| CCN(CC)c1ccc(/C=N/N=C(N)N)c(O)c1 | – | 4.44 µM (active) |
| N#CC1=C(S)N(c2ccc(F)cc2)C2(CCCCC2)NC1=O | 16.2% | – |
| NNC(=S)Nc1c(F)cc(F)cc1Br | -2.67% | – |
| COc1ccc(NS(=O)(=O)c2cc([N+](=O)[O-])ccc2N/N=C/c2c(C)[nH]c3ccccc23)cc1 | – | 10.3 µM (active) |
| COc1ccc(NC(=O)c2oc3ccc(S(=O)(=O)N4CCOCC4)cc3c2C)cc1 | -10.1% [at 36.9 µM] | – |
| Cc1cc(C(=O)N/N=C/c2ccc3c(c2)OCO3)c2ccccc2n1 | – | 4.44 µM (active) |
| COc1ccccc1NC1=NC(c2ccc(Cl)cc2)N=C(N)N1 (centres undefined) | – | 12.5 µM (active) |
| O=c1[nH]c2ccccc2n2c(C(F)(F)F)nnc12 | – | 16.4 µM (active) |
| Cc1ccc(/C=N/NC(=O)c2cc(-c3ccccc3)nc3ccccc23)o1 | – | 14 µM (active) |
| CCOc1ccc(N/C=C/C(=O)c2cc(OC)c(OC)c(OC)c2)cc1 | – | 15.8 µM (active) |
| CCOc1cc(/C=C2\N=C(SC(C)C(N)=O)N(c3ccc(OC(F)F)cc3)C2=O)ccc1O (centres undefined) | – | 4.44 µM (active) |
| COc1ccc(C(=O)Nc2cc(C(C)=O)c(/C=C/N(C)C)oc2=O)cc1 | – | 12.5 µM (active) |
| COc1ccc(N=Cc2oc3ccc4ccccc4c3c2O)cc1 | – | 9.2 µM (active) |
| CC#Cc1cc2c(cc1O)CCC1C2CCC2(C)C(O)CCC12 (centres undefined) | – | 5.59 µM (active) |
| CCS(=O)(=O)N1CCc2cc(C(=O)N3CCN(c4cccc(C(F)(F)F)c4)CC3)ccc21 | -6.58% | – |
| Cc1ccc2[nH]cc(/C=C/c3cc[n+](C)cc3)c2c1 | – | 6.27 µM (active) |
| CCOc1cc(C(=O)NN=C2CCCC2)cc(OCC)c1OCC | 4.99% [at 36.9 µM] | – |
| Cc1ccc2nc(-c3ccccn3)c(Nc3ccccc3C)n2c1 | 3.66% | – |
| CCOc1ccc(S(=O)(=O)N(CC(=O)N/N=C/c2ccc(-c3ccc([N+](=O)[O-])cc3)o2)c2ccccc2)cc1 | – | 3.53 µM (active) |

| SMILES | activity, negative = inhibitor | Potency |
| --- | --- | --- |
| Cc1cc(C)c2nccc(/C=C/c3ccc(N(C)C)cc3)c2c1 | – | 13 µM (active) |
| N#C/C(=C\c1ccccc1[N+](=O)[O-])C(=O)NCc1ccccc1 | 0.631% | – |
| S=C(NCCSCc1ccc(Cl)cc1)Nc1ccccc1 | -10.3% | – |
| CCN(CC)c1ccc2cc(-c3nnc(-c4cccc(Cl)c4)o3)c(=O)oc2c1 | – | 0.206 µM (active) |
| O=C(C[C@@H]1C/C=C/CC[C@H](Cc2ccc(F)cc2)C(=O)OC[C@@H](Cc2ccccc2)NC1=O)N[C@H](CO)Cc1ccccc1 | – | 16.4 µM (active) |
| Cc1cc(/C=C2\NC(=S)N(C)C2=O)ccc1N1CCCC1 | – | 2.5 µM (active) |
| Cc1ccc(C2=NN(S(=O)(=O)c3ccccc3)C(c3ccccc3O)C2)cc1 (centres undefined) | – | 18.4 µM (active) |
| O=C(NNC1=Nc2cccc3cccc1c23)c1ccc(Br)cc1 | – | 23.1 µM (active) |
| CCCSc1nnc(N2C(=O)C(O)=C(C(=O)c3ccco3)C2c2ccccc2F)s1 (centres undefined) | 0.34% | – |
| COCCCNC(=S)N/N=C/c1ccc(OC)cc1 | -7.86% | – |
| CCOC(=O)c1cc(-c2ccccc2C)n(CC2CC(c3ccc(OC)cc3)=NO2)n1 (centres undefined) | 10.9% [at 36.9 µM] | – |
| O=c1oc2cc(O)ccc2cc1-c1nc(-c2ccc(Cl)c(Cl)c2)cs1 | – | 2.06 µM (active) |
| O=C(N/N=C/c1cccs1)c1n[nH]c2c1CCC2 | – | 6.27 µM (active) |
| CN(C)c1ccc(/C=C2\NC(=S)N(Cc3ccccc3)C2=O)cc1 | – | 2.23 µM (active) |
| O=C1/C(=C\c2cc([N+](=O)[O-])ccc2O)SC(=S)N1Cc1ccc(Cl)cc1 | – | 9.2 µM (active) |
| CCOC(=O)c1cnc(-n2nc(C)cc2C)nc1NNc1cc(C)nc(-c2ccccc2)n1 | 2.69% | – |
| CN(C)c1ccc(C=Cc2nccc3ccccc23)cc1 | – | 14 µM (active) |
| COc1ccc(/C=N/NC(=O)c2cccnc2)cc1COc1ccc(NC(C)=O)cc1 | – | 12.5 µM (active) |
| O=c1[nH]c(CN2CCN(c3ccccc3)CC2)nc2scc(-c3ccccc3)c12 | – | 16.4 µM (active) |
| O=C(Nc1ccc(N2CCOCC2)cc1)c1cccc2ccccc12 | – | 15.8 µM (active) |
| CCCNc1c(F)c(F)c2c(C)c3ccccc3nc2c1F | – | 15.8 µM (active) |
| CCCCCCCNc1ccc(/C=C/c2ccnc3ccccc23)cc1 | – | 23.1 µM (active) |
| COc1ccc(-c2cc(NC(C)=O)c3ncc(-c4cc(OC)c(OC)c(OC)c4)n3c2)cn1 | – | 7.04 µM (active) |
| Cc1cc2oc3ccc(NCCCn4ccnc4)cc3c(=O)c2cc1C | -778% [at 46.1 µM, above what the read-out allows, likely interference] | – |

— PubChem BioAssay AID651815 (National Center for Advancing Translational Sciences (NCATS), 2012)
